Results taken from PubChem BioAssay (EPA / NIEHS).
Records with an inconclusive call do not appear. The source made the active and inactive calls. How the source made its calls: active means hit-call score of the fitted dose curve at least 0.9, where 1 is the maximum; inconclusive means response in the unintended direction; inactive means score below 0.9.

assay: STM_H9_OrnCyssISnorm_ratio: Stemina devTOX quickPredict H9 human embryonic stem cell (hESC)-based Assay for Ornithine (ORN):Cystine (CYSS) Ratio (AID 2283714)
Method: STM_H9_secretome utilizes undifferentiated H9 cells to measure relative changes in two metabolites, ornithine (ORN) and cystine (CYSS) in the secretome, targeting a critical drop in the ORN/CYSS ratio as a biomarker for developmental toxicity.STM_H9_OrnCyssISnorm_ratio is one of 10 components calculated in the STM_H9_secretome assay. It is the ratio value of OrnISnorm_perc to CyssISnorm_perc.Data from the assay component STM_H9_OrnCyssISnorm_ratio was analyzed at the assay endpoint STM_H9_OrnCyssISnorm_ratio in the positive analysis fitting direction relative to DMSO as the negative control and baseline of activity. Using a type of binding reporter, gain or loss-of-signal activity can be used to understand relative metabolite change.
H9 hESCs maintained in a pluripotent state were exposed to test compound for 72h with chemical replenishment with media replacement every 24h. Cell-conditioned media from the final 24-h treatment period was collected for analysis of the targeted biomarker, and cell viability of the corresponding cell layer was assessed. The chemical library was tested in blinded fashion. Each test plate included 1uM Methotrexate (MTX; Selleck Chemicals, Houston, Texas) as a positive reference, 5 nM MTX as a negative reference, 0.1% DMSO as the neutral (vehicle) control, and sample-level media blanks.H9 cell-conditioned media from the final 24-h treatment period was collected for analysis of the targeted biomarker and cell viability was measured from the corresponding cell layer. Cell viability was measured using the CellTiter-Fluor assay (Promega, Madison, Wisconsin) based on proteolytic cleavage of a substrate to fluorescent signal proportional to the number of living cells. The cell viability Relative Fluorescence Unit (RFU) was background corrected and normalized to mean RFU of the neutral control (0.1% DMSO). The collected H9-cell-conditioned media samples were processed for targeted biomarker analysis as described (Palmer et al., 2013). Briefly, spent media samples were deproteinized (40% acetonitrile) and processed for UPLC-HRMS. Data acquisition was performed using 4 separate UPLC-HRMS systems, consisting of an Agilent 1290 Infinity LC system (Agilent Technologies) interfaced with an Agilent high-resolution mass spectrometer (models G6520A, G6520B, G6530A, and G6224A). A Waters Acquity UPLC BEH Amide column (2.1mm x 50mm, 1.7lm particle size; Waters, Milford, Massachusetts) maintained at 40C was applied for separation of metabolites using a 6.5min solvent gradient with 0.1% formic acid in water and 0.1% formic acid in acetonitrile (1.0ml/min flow rate). Data were acquired using MassHunter Acquisition software (version B 04.00, Agilent Technologies). The extracted ion chromatogram (EIC) areas for ORN, CYSS, and their respective spike-in C13-standards were determined using the Agilent MassHunter Quantitative Analysis software, version B.05.00 or newer (Agilent Technologies), and data were normalized as described in Palmer et al. (2017).

Structure (SMILES) | AC50 | outcome
CCCCC(CC)COC(=O)c1ccccc1C(=O)O (stereo not drawn) | 283 µM (active) | 
S=C(S)NCCNC(=S)S.[Mn+2].[S-]C([S-])=NCCN=C([S-])[S-].[Zn+2] |  | inactive
Cc1nn(C)c(Oc2ccccc2)c1C=NOCc1ccc(C(=O)OC(C)(C)C)cc1 | 0.0589 µM (active) | 
CSC(=O)c1cccc2nnsc12 | 78.6 µM (active) | 
C[C@]12C[C@H](O)[C@H]3[C@@H](CCC4=CC(=O)CC[C@@]43C)[C@@H]1CC[C@@H]2C(=O)CO | 93.8 µM (active) | 
CCSC(=O)N(CC(C)C)CC(C)C |  | inactive
COC(=O)CSc1cc(N=c2sc(=O)n3n2CCCC3)c(F)cc1Cl | 80 µM (active) | 
CC(C)(C)[C@@H](O)[C@@H](Cc1ccc(Cl)cc1)n1cncn1 | 88.7 µM (active) | 
CC(C)CCCCCCc1ccc(O)cc1 | 75.7 µM (active) | 
CCN(Cc1c(F)cccc1Cl)c1c([N+](=O)[O-])cc(C(F)(F)F)cc1[N+](=O)[O-] |  | inactive
CCNc1nc(N)nc(Cl)n1 |  | inactive
S=C([S-])NCCNC(=S)[S-].[Mn+2] |  | inactive
C#CCOC(=O)[C@@H](C)Oc1ccc(Oc2ncc(Cl)cc2F)cc1 | 86.9 µM (active) | 
O=C(O)C1(C(=O)Nc2ccc(Cl)cc2Cl)CC1 | 9.92 µM (active) | 
N#CSCSc1nc2ccccc2s1 | 16.4 µM (active) | 
CCCCOC(=O)C(C)Oc1ccc(Oc2ccc(C(F)(F)F)cn2)cc1 (stereo not drawn) |  | inactive
CN(C)C(=O)Nc1ccc(Cl)c(Cl)c1 | 82.4 µM (active) | 
N[C@@H](Cc1cc(I)c(Oc2ccc(O)c(I)c2)c(I)c1)C(=O)O |  | inactive
COC(=O)c1ccccc1C(=O)O |  | inactive
CCCCCOC(=O)COc1cc(N2C(=O)C3=C(CCCC3)C2=O)c(F)cc1Cl |  | inactive
O=C(Nc1ccc([N+](=O)[O-])cc1Cl)c1cc(Cl)ccc1O |  | inactive
CCCCOC(=O)[C@@H](C)Oc1ccc(Oc2ccc(C(F)(F)F)cn2)cc1 | 52.8 µM (active) | 
CC(C)(c1ccc(O)cc1)c1ccc(O)cc1 |  | inactive
